The record followed here is PubChem BioAssay AID1813 (Broad Institute, 2009).

SMILES strings stand for the structures. Screen size: about 300,000 compounds; about 2,500 (0.83%) were called active. Many of the other results were omitted from the sample, so actives are more common in it than they were. A number with no mark means an inactive call. Cut-off read from the data, not from the text of the source: active = inhibition above about 60%; inconclusive = no clear call, values can overlap the other calls; inactive = below that.

The inhibition is the drop in the measured response relative to a control, in per cent.

This test can be described thus: 5' untranslated region of α-synuclein, MLPCN primary screen (AID 1813).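 Note: H4 neuroglioblastoma cells stably carrying SNCA 5'UTR luciferase fusion; 0% = DMSO wells and 100% = positive control.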 As to conditions: alpha-synuclein 5'UTR reporter, inhibitor activity; stronger effect = higher value; tested at 7.5 µM.
On to `Nc1nonc1-n1nnc(C(=O)N/N=C/c2cc(Br)ccc2O)c1CSC1=NCCS1`, for which the inhibition was 94.1% (active).
As for `O=[N+]([O-])c1ccc2[nH]c3c(c2c1)CCCC3O` (stereo unspecified), the inhibition was 10.7%.
Next, `CCOc1ccc(CC(=O)NCCS(=O)(=O)N2CCN(c3ccccc3)CC2)cc1`: 13.9%.
`C=CCNC(=O)/C=C/c1ccc(C(C)C)cc1`: the inhibition is -129%.
Turning to `O=C(C1CC1)N1N=C(c2ccc(Br)cc2)CC1(O)C(F)(F)F` (stereo unspecified), the inhibition is -12.3%.
Take `Cc1onc(-c2ccccc2Cl)c1C(=O)OCC(=O)c1ccccc1`: the inhibition is 12.5%.
Take `C=CCn1c(CCNC(=O)c2ccccc2F)nnc1SCC(=O)Nc1ccc(OC)cc1`: the inhibition was -21.5%.
As for `Cc1oc2c(F)c(F)c(F)c(F)c2c1S(=O)(=O)Nc1cccc(C(F)(F)F)c1`, the inhibition was 17.3%.
Regarding `CSCc1nnc(NC(=O)c2ccc(S(=O)(=O)N3CCCCC3C)cc2)o1` (stereo unspecified), the inhibition is 14.5%.
Turning to `CC(C)(C)NC(=O)NC(=O)CN1CCC(Cc2ccccc2)CC1`, the inhibition was 17.3%.
Then `Cn1c(N)c(C(=O)COC(=O)c2ccccc2NCc2ccco2)c(=O)n(C)c1=O`, with 6.96%; and `c1c2c(cc3sc(N4CCCCC4)nc13)OCCO2`, with 107% (active); and `Cc1ccc(CSCCNC(=O)CN(c2ccc(F)cc2)S(C)(=O)=O)cc1`, with 14.7%.
In the case of `Oc1c(CN2CCN(c3ccc(F)cc3)CC2)cc(Cl)c2cccnc12`, the inhibition is 69.6% (active).
As to `CCOC(=O)c1nnn2c3ccccc3c(=O)n(C)c12`, the inhibition was -5.14%.
Next, `O=C(CCCO)N/N=C/c1cc(Br)ccc1O`: -18.4%; `CCN(CC)CCOc1ccc2c(c1)C(=NNC(=O)c1ccccn1)c1cc(OCCN(CC)CC)ccc1-2`: 109% (active); `COc1ccc(/C=C/C(=O)Nc2ccc(C)cc2)cc1S(=O)(=O)N1CCOCC1`: -60%.
On to `CC(C)(C)c1ccc(C(=O)NCc2ccco2)cc1`, for which the inhibition was -180%.
Turning to `Nc1nc(Nc2ccccc2F)nc(NC2CCCCC2)c1[N+](=O)[O-]`, the inhibition is 30.2%.
Consider `COC(=O)c1sc(NC(=O)c2ccc(OC)cc2OC)nc1C`, for which the inhibition is 101% (active).
Take `Cc1ccc2nc(-c3ccncc3)cc(C(=O)Nc3ccncc3)c2c1`: the inhibition is 5.38%.
Consider `CC1=NNC(=O)C1Cc1c(Cl)cccc1Cl` (stereo unspecified), for which the inhibition is 27%.
With `NC(=O)COC(=O)c1ccc2c(c1)C(=O)N(Cc1ccco1)C2=O`, the inhibition is -5.55%.
For `CCOCCCN(C)C1CCN(C(=O)c2oc3ccccc3c2NC(=O)COc2cccc(C)c2)CC1`, the inhibition was 45.5%.
Next, `CCOc1cccc(OCCCOc2cccc3cccnc23)c1`: 5.95%.
